Measurements reported in ChEMBL document CHEMBL3433997, “St. Jude Leishmania screening dataset” (2016).

Tests used:
Assay type in all cases: functional
[1] = target: Solute carrier family 2, facilitated glucose transporter member 1 (Homo sapiens) (UniProt P11166); assay: ST_JUDE_LEISH: Cytotoxicity at 2uM final concentration against transgenic Leishmania Mexicana promastigotes LmGLUT1 that are glucose transport deficient and complemented with the human glucose transporter GLUT1. Activity is measured by DNA content using SYBR green in vitro
[2] = target: Hexose transporter 1 (Plasmodium falciparum) (UniProt O97467); assay: ST_JUDE_LEISH: Cytotoxicity at 2uM final concentration against transgenic Leishmania Mexicana promastigotes LmPfHT that are glucose transport deficient and complemented with the Plasmodium falciparum hexose transporter. Activity is measured by DNA content using SYBR green in vitro
[3] = target: Glucose transporter (Leishmania mexicana) (UniProt O61059); assay: ST_JUDE_LEISH: Cytotoxicity at 2uM final concentration against transgenic Leishmania Mexicana promastigotes LmGT2 that are glucose transport deficient and complemented with the L. Mexicana glucose transporter 2. Activity is measured by DNA content using SYBR green in vitro

Sequence of Solute carrier family 2, facilitated glucose transporter member 1 (Homo sapiens) (P11166 whole entry): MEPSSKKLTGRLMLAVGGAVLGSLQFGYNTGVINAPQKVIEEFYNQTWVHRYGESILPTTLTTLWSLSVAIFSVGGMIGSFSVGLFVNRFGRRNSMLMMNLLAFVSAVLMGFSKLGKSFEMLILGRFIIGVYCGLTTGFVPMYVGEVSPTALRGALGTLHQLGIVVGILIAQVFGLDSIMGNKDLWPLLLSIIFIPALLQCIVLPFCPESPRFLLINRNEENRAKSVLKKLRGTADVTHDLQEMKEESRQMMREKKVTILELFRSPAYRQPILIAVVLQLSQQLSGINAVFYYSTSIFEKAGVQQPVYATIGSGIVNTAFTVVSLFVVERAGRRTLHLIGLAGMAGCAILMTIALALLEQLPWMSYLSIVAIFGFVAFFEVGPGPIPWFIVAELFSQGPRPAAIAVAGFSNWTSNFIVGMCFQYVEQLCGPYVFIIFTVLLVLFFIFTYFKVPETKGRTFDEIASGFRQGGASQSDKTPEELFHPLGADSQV

Structure (SMILES) | inhibition [1] [%] | inhibition [2] [%] | inhibition [3] [%]
COc1ccc(NC(=O)NC2CCN(CCCCCNC(=O)/C=C/c3ccc(Cl)c(Cl)c3)C2)c(OC)c1 (centres undefined) | -1.78 | -1.48 | 2.83
CCC(C)NCC(O)(c1ccc(Cl)cc1)c1ccc(Cl)cc1 (centres undefined) | -2.33 | -0.32 | -0.2
C=Cc1cc(NC(=O)N2CCc3cc(OC)c(C(F)(F)F)cc32)cc(-c2cccnc2)c1 | 4.52 | -1.84 | -1.09
Cc1cc(=O)c(-c2ccc(Oc3cccc(Cl)c3)cc2)c(C)[nH]1 | 6.01 | 5.62 | 2.24
CCCc1ccc(S(=O)(=O)Nc2ccc3c(c2)CCC3)cc1 | 1.93 | 4.05 | 3.52
CC(C)(C)c1ccc(NC(=O)c2cccc(CN3CCCN(Cc4ccsc4)CC3)c2)cc1 | 5.17 | 1.84 | 1.41
O=C(Nc1ccc(Cn2ncc(N3CCCNCC3)c(Cl)c2=O)cc1)Nc1cccc(SC(F)(F)F)c1 | 0.84 | 1.25 | 0.05
O=C(NCc1cccs1)[C@H](Cc1ccccc1)Nc1ccnc(NCC2CCCCC2)n1 | 11.9 | 10.5 | 10.6
CN(C)C(=O)C(CC(=O)NCc1ccccc1Cl)N(C)C.CN(C)C(=O)CC(C(=O)NCc1ccccc1Cl)N(C)C (centres undefined) | 3.97 | 4.82 | 4.89
CN1CCN(c2ccnc3ccc(NC(=O)Nc4ccccc4Br)cc23)CC1 | -3.53 | -0.8 | 0.11
COc1cc(F)c2nccc([C@@H](O)CN3CCC(NCc4nc5cccc(F)c5[nH]4)CC3)c2c1 | 6.27 | 0.25 | 3.66
COc1cc(OC)cc(-c2nn(-c3ccc([N+](=O)[O-])cc3C#N)c(=S)n2CC2CCCO2)c1 (centres undefined) | 2.04 | 1.07 | -7.78
O=C(Nc1ccc(C(=O)N2CCN(CCN3CCN(c4cccc(C(F)(F)F)c4)CC3)CC2)cc1)c1ccc(C(F)(F)F)cc1 | 2.54 | 2.63 | 1.69
O=C(c1ccc(Cl)cc1)N1CCCC(C(=O)N(Cc2nnc(-c3ccccc3Cl)o2)C2CC2)C1 (centres undefined) | 0.11 | 1.56 | -0.04
Cc1nn(-c2ccccc2)nc1C(=O)N(Cc1ccc(-c2ccc(CNCCc3ccc(S(C)(=O)=O)cc3)cn2)cc1)C(C)CN(C)C (centres undefined) | 0.95 | 3.63 | 3.9
COc1ccc(Nc2ncc(OC)c(Nc3ccccc3C(N)=O)n2)cc1N1CCN(C)CC1 | 17.6 | 21.9 | 7.83
CN(C)Cc1cccc(-c2ccc(NC(=O)c3ccc4c(=O)n(CCN5CCCCC5)cnc4c3)cc2)c1 | 3.67 | 3.74 | 0.81
CCc1cccc2c(C#N)cn(CC(=O)NCCc3ccccc3)c12 | 6.99 | 9.88 | 9.25
CN(c1ccc(NC(=O)Nc2cc(C(F)(F)F)ccc2F)cc1)c1ccnc(NCCN2CCOCC2)n1 | 7.88 | 18.5 | 0.14
O=C(/C=C/c1ccc(Cl)c(Cl)c1)NC1CCN(CCCNC(=O)c2cccc(Cl)c2)CC1 | 6.07 | 6.03 | 7.01
CN(C)CCCOc1ccc(CN2CC[C@H](NC(=O)c3ccc(Cl)c(Cl)c3)C2)c2ccccc12 | -0.55 | 1.01 | 0.71
CS(=O)(=O)c1ccc(Nc2ncc(-c3ccc(S(C)(=O)=O)cc3)c(OCC(F)(F)F)n2)cc1 | 4.36 | 0.18 | 3.17
CCCCOc1ccc(-n2c(Nc3ccccc3)nc3cc(S(N)(=O)=O)ccc32)cc1 | 11.4 | 8.64 | 7.09
Cc1ccc(Cc2c[nH]c(NCCSCc3ccc(CN4CCOCC4)o3)nc2=O)cn1 | 2.52 | 0.59 | 3.98

Structure (SMILES) | inhibition [1] [%] | inhibition [2] [%] | inhibition [3] [%]
O=C(NCC1CC1)C1CCN(C(c2ccc(Cl)cc2)c2ccc(Cl)cc2)CC1 | 0.44 | 1.5 | -2.15
N=C(Nc1cccc(Cc2ccccc2)n1)Nc1ncccn1 | 2.06 | 1.79 | 1.88
CCc1nc2nc(C)cc(Nc3ccc(F)c(Cl)c3)n2n1 | -2.16 | -3.69 | -1.67
Clc1ccccc1CN1CCC(NCc2cccc(-n3ccnc3)c2)CC1 | 2.64 | -1.07 | 1.16
Nc1cc(/C=C/c2ccc([N+](=O)[O-])o2)nc2ccccc12 | 104 | 104 | 101
CCN(CC)CCCC(C)Nc1ccnc2[nH]c3ccccc3c12 (centres undefined) | 6.4 | 6.62 | 4.63
CCNc1cc(CCCC(=O)OCC)nc(Nc2ccc(C)cc2)n1 | 10.3 | 13 | 10.3
CN(C)Cc1ccc2cc(NC(=O)c3ccc(-c4ccc(Cl)cc4)cc3)ccc2n1 | 2.13 | 1.6 | 2.79
COc1ccc(-c2cnc3[nH]cc(-c4ccc(CCC(=O)O)cc4)c3c2)cn1 | 5.06 | 4.52 | 6.38
O=C(/C=C/c1ccc(C(F)(F)F)cc1)NCCCCCN1CCCN(C(=O)Nc2ccc(Cl)cc2)CC1 | 5.01 | 4.49 | 1.84
CCOC(=O)C1=C(C)N=c2sc(=Cc3cc(Cl)ccc3O)c(=O)n2C1c1ccc(OC)cc1 (centres undefined) | -0.92 | 0 | 0.91
COCCN1CCN(Cc2ccc(-c3ccc(-c4nc5cc(F)ccc5[nH]4)cc3)cc2)CC1 | 6.74 | 3 | 0.87
Cc1nc(C(C)Nc2nncc(-c3ccc(Cl)cc3)n2)cs1 (centres undefined) | 1.13 | 0.17 | 1.17
CCCCC1=CC2C(=O)C(C(=O)OC)=CN=C2C=C1OCc1ccccc1 (centres undefined) | -0.41 | -2.57 | -1.77
CN(C(=O)C1(c2ccc(Cl)cc2)CC1)C1CCN(CCCCCNC(=O)/C=C/c2ccc(Cl)c(Cl)c2)CC1 | 0.14 | -0.37 | 4.56
CN1CCC(C(=O)Nc2cccc(-c3cccc(-c4nc5cc(F)ccc5[nH]4)c3)c2)CC1 | 4.7 | 5.02 | 6.69
CCCc1cn2c3c(cc(C(=O)N[C@@H](Cc4ccccc4)[C@H](O)CNC4CCOCC4)cc13)N(C)S(=O)(=O)CC2 | 0.07 | 1.26 | -0.3
CC(C)(C)c1ccc(CN2CCC(NC(=O)c3cc(-c4cccc(C(F)(F)F)c4)cs3)C2)cc1 (centres undefined) | 0.92 | 0.62 | 1.98
CN(C)c1ccc(CN2CCC(NC(=O)c3ccc(-c4ccccc4F)s3)CC2)cc1 | -0.33 | -1.02 | -6.69
Oc1cc(NCc2ccccc2NCc2ccc(Cl)c(Cl)c2)nc2ccccc12 | 2.41 | 3.68 | 3.11
Cc1ccc(-n2ncc(C(=O)Nc3cc(Cl)cc(Cl)c3)c2C2CCNCC2)cc1C | 3.26 | 1.43 | -0.12
COc1cccc(CNC(=O)[C@H]2CNCCN2C(=O)CCCc2ccccc2)c1 | 3.03 | -0.14 | 5.01
Cn1cnc(CCNC(=O)c2ccc(-c3ccc(-c4nc5cc(C(F)(F)F)ccc5[nH]4)s3)cc2)c1 | 2.93 | 3.77 | 3.14
Cc1cc(N[C@@H](Cc2ccccc2)C(=O)Nc2ccccc2)nc(NCCc2cccnc2)n1 | 10.6 | 11 | 9.02
